Screening data as filed in PubChem.
In the library only some 1.2% were active in any assay of this set; here they are far more common.
NSD2 HMT inh = NSD2 (human) methyltransferase inhibition. O96028. NSD2 peptide methylation, AlphaScreen, 120 min. inhibition, % at 12.5 µM. hit rate 0.54% among 310,000. AID 743445; in the data active = inhibition above about 50%
miR-122 sensor = inhibitors of miR-122 in Huh7 cells; hit rate 0.3% among 340,000; AID 602342; activation (reporter increase), % at 12.5 µM; Huh7 miR-122 Renilla luciferase sensor, 48 h; neutral wells = 0, positive control = 100;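 active = mean replicate activation score at least 90 and every replicate individually at or above 90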;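 also: higher luciferase means less miR-122 activity so hits act as miR-122 inhibitors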
PglD inh = blocks C. jejuni PglD acetyltransferase activity. purified PglD enzyme, DTNB colorimetric CoA detection. inhibition, % at 12.5 µM. hit rate 0.098% among 360,000. AID 602405; in the data active = inhibition above about 16%, passing the limit was not always enough
C2C12 statin = suppression of simvastatin myotoxicity; C2C12 myotubes + simvastatin, ATP luminescence, 48 h; scaled: DMSO 0, geranylgeraniol control 100; rescue of ATP level, % at 7.49 µM; hit rate 0.78% among 330,000;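 active = mean ATP rescue above about 67%, or every replicate alone reaching that limit, limit read from the data, passing the limit was not always enough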;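 also: myotubes were challenged with 10 µM simvastatin during compound exposure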
Alpha artifact = counter-screen for NSD2 inhibitors: AlphaScreen artifacts; shares compounds with NSD2 HMT inh; AlphaScreen artifact counterscreen, preloaded methylated H4 peptide; AC35, µM (top dose mostly 10 µM), without a hit: at the highest dose activity change, negative = signal loss; hit rate 9.4% among 1,500; call rule not given here
Active calls of the source: *; [ ] = dose if it differs, or a comment.

`COc1ccc(COc2ncnc3ccc(Br)cc23)cc1F` gave NSD2 HMT inh 122.2*, miR-122 sensor 6.8, PglD inh 0.8, C2C12 statin 16.8 and Alpha artifact -3.1%.
Screening CC(Nc1ccc2ccccc2c1)C(=O)N/N=C/c1ccncc1 (configuration not stated) returned NSD2 HMT inh 141.4*, miR-122 sensor 9.0, PglD inh -0.8, C2C12 statin 13.9 and Alpha artifact -3.9%.
CCNC(=O)C[C@H]1CC[C@@H]2[C@H](COc3ccc(NC(=O)Nc4ccc(C)cc4)cc3C(=O)N2C)O1 was read as miR-122 sensor 0.6[16.7 µM], PglD inh -1.7 and C2C12 statin -1.7.
Screening COc1ccccc1C(=O)Nc1ccc2c(c1)OC[C@H](C)N(C)C[C@@H](C)[C@@H](OC)CN(C)C2=O returned miR-122 sensor 5.8[16.7 µM], PglD inh -0.9 and C2C12 statin -3.7.
Screening CNc1ccc(Br)cc(C(=O)/C=C/c2ccc(OC)cc2)c1=O returned NSD2 HMT inh 66.2* and Alpha artifact -11.0%.
CN(C)C(=O)C[C@H]1CC[C@H]2[C@@H](COC[C@@H](O)CN2C(=O)c2ccncc2)O1 was read as miR-122 sensor -3.8[16.7 µM], PglD inh -1.1 and C2C12 statin -13.6.
Screening CC1=CCC2C(=O)N(c3cccc(C(=O)N(C)C4CCCCC4)c3)C(=O)C2C1 (configuration not stated) returned NSD2 HMT inh 88.6*, miR-122 sensor 3.6, PglD inh -4.2, C2C12 statin -2.4 and Alpha artifact 1.1%.
COc1ccc2nc3sc(C(=O)NCCN4CCc5ccccc5C4)cc3cc2c1 was read as NSD2 HMT inh 0.4, miR-122 sensor -0.6, PglD inh -1.1 and C2C12 statin -20.5.
O=C(CCN1CCCCC1)N[C@@H]1CC[C@H](CCNS(=O)(=O)c2ccc(F)cc2)O[C@H]1CO was read as PglD inh 1.9 and C2C12 statin 4.0.
For CN1CCN(/N=C/c2nc(-c3ccccc3Cl)n3ccccc23)CC1 the results were NSD2 HMT inh 67.3* and Alpha artifact -4.5%.
For Cc1cc(=O)oc(C)c1C(=O)NCCC(C)C the results were NSD2 HMT inh -0.6, miR-122 sensor -6.8, PglD inh 4.5 and C2C12 statin -24.3.
For CCN(CC)CCCNc1cc(C(F)(F)F)c(C#N)c2nc3ccccc3n12 the results were NSD2 HMT inh 55.6*, miR-122 sensor -4.4, PglD inh -3.3, C2C12 statin -4.0 and Alpha artifact -2.6%.
Screening Cc1cccc(NCCNc2cccc(C)c2)c1 returned NSD2 HMT inh 55.9*, PglD inh 1.3, C2C12 statin 113.2* and Alpha artifact -3.6%.
Screening CC(C)C#Cc1cnc2c(c1)C(=O)N([C@H](C)CO)C[C@H](C)[C@H](CN(C)Cc1cccc(F)c1)O2 returned miR-122 sensor 14.1[16.7 µM], PglD inh 3.2 and C2C12 statin 1.7.
For O=C(Nc1ccc2c(c1)[C@@H]1C[C@H](CC(=O)N3CCc4ccccc4C3)O[C@H](CO)[C@@H]1O2)C1CCOCC1 the results were miR-122 sensor -3.7[16.7 µM], PglD inh 0.6 and C2C12 statin 5.5.
`C[C@H](CO)N1C[C@H](C)[C@H](CN(C)Cc2cccnc2)Oc2ncc(/C=C/c3ccccc3)cc2C1=O` gave miR-122 sensor -3.0[16.7 µM], PglD inh -4.2 and C2C12 statin -11.6.
`O=C(Nc1cc(Cl)ccc1-n1cncn1)c1cccs1` gave NSD2 HMT inh 67.6*, PglD inh -0.2, C2C12 statin 1.5 and Alpha artifact -1.4%.
For COCC(=O)N(C)C[C@H]1Oc2cc(C#CCC3CCCC3)ccc2S(=O)(=O)N([C@H](C)CO)C[C@H]1C the results were PglD inh -1.0 and C2C12 statin -2.4.
Screening O=C1C(=O)c2cccnc2-c2ncccc21 returned NSD2 HMT inh 144.8* and Alpha artifact -3.0%.
Screening O=C1Nc2c(Cl)cccc2C1=O returned NSD2 HMT inh 125.8*, miR-122 sensor -0.6, PglD inh 6.2, C2C12 statin 10.4 and Alpha artifact 4.5%.
`CN(C)C(=O)c1ccc(NC(=O)COc2cccc(Oc3ccccc3)c2)cc1` gave NSD2 HMT inh 0.5, miR-122 sensor -1.2, PglD inh 3.3 and C2C12 statin -2.8.
Screening O=C(COc1ncnc2c(Cl)cc(Cl)cc12)N1CCCCC1 returned NSD2 HMT inh 53.3*, miR-122 sensor -16.1, PglD inh -6.6, C2C12 statin -18.3 and Alpha artifact -6.5%.
Screening O=C(NCCC(=O)N1CCN(c2ccccn2)CC1)c1ccc([N+](=O)[O-])cc1 returned PglD inh -0.7 and C2C12 statin -8.0.
COCC#Cc1ccc2c(c1)O[C@H](CN(C)S(=O)(=O)c1cccc(OC)c1)[C@@H](C)CN([C@H](C)CO)S2(=O)=O was read as miR-122 sensor 12.4[16.7 µM], PglD inh 2.1 and C2C12 statin -33.6.
For CCN1/C(=C/C(C)=C/c2sc3ccccc3[n+]2CC)Sc2ccccc21 the results were NSD2 HMT inh 112.4*, miR-122 sensor -27.5, PglD inh -6.9, C2C12 statin -113.9 and Alpha artifact 5.45µM*.
`Cc1ccc(N2CCOCC2)c2c1C(=O)c1ccccc1C2=O` gave NSD2 HMT inh 57.1* and Alpha artifact 4.29µM*.
`COc1ccccc1NC(=O)c1ccccc1NS(=O)(=O)N1CCCC1` gave NSD2 HMT inh 83.0*, miR-122 sensor -6.5, PglD inh -7.8, C2C12 statin -112.1 and Alpha artifact -3.5%.
`O=C(/C=C/c1ccco1)Nc1ccccc1C(=O)O` gave NSD2 HMT inh 73.3*, miR-122 sensor -7.6, PglD inh 1.4 and Alpha artifact -2.2%.
For COC(=O)[C@H]1[C@H](CO)[C@H]2Cn3c(ccc(-c4ccc(F)cc4)c3=O)[C@H]2N1Cc1ccccn1 the results were miR-122 sensor -3.9[16.7 µM], PglD inh -1.2 and C2C12 statin 1.5.
`O=C(Nc1cc(F)ccc1F)N1CCN(c2ccnc3cc(Cl)ccc23)CC1` gave NSD2 HMT inh 60.8* and Alpha artifact -0.5%.
Screening COc1ccc(C(=O)N2C[C@H]3[C@@H](c4ccccc42)[C@@H](CO)N3Cc2ccccc2Cl)cc1 returned miR-122 sensor 5.1[16.7 µM], PglD inh -1.5 and C2C12 statin 13.0.
Screening Cc1cccc(CN(C)C[C@H]2OCc3cn(nn3)CCCC(=O)N([C@H](C)CO)C[C@@H]2C)c1 returned miR-122 sensor 13.0[16.7 µM] and C2C12 statin -1.0.
For CC(C)=CCC1=C(OCC(=O)O)C(=O)c2ccccc2C1=O the results were NSD2 HMT inh 127.0* and Alpha artifact -1.9%.
For Cc1ccc2cccc(NC3OC(=O)c4ccccc43)c2n1 (configuration not stated) the results were NSD2 HMT inh 86.9* and Alpha artifact -5.1%.
`CN(C)C(=O)[C@@H]1[C@@H](CO)[C@@H]2Cn3c(ccc(-c4ccncc4)c3=O)[C@@H]2N1Cc1ccccc1` gave PglD inh -1.9 and C2C12 statin -7.8.
Screening C[C@H]1CN([C@@H](C)CO)C(=O)c2cccc(NC(=O)Nc3ccc(F)cc3)c2O[C@H]1CN(C)CC1CCCCC1 returned miR-122 sensor 5.2[16.7 µM], PglD inh 3.5 and C2C12 statin 15.8.
